This is an account of results in PubChem BioAssay AID2501 (Southern Research Specialized Biocontainment Screening …, 2010).

By IC50 is commonly meant the concentration at which inhibition is half-maximal.

Among all 2,200 compounds or so, about 1,200 (55%) were called active. Cut-off not given; nearly all actives show IC50 up to about 92 µM. So high a share suggests a set chosen from earlier hits. Some of the results follow.

This assay can be described thus: counter assay for TAg ATPase ADP read-out – biochemical, ADP-Hunter, fluorescence, counter-screen (AID 2501).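 Further: purified T antigen ATPase.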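 On inhibition: higher means more inhibition.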 To be noted: series mostly up to 100 µM. On the technique in general: Counterscreens check selectivity or assay interference.
Consider `O=C(CSc1n[nH]c(-c2ccccc2)n1)c1ccc(O)c(O)c1`, for which the IC50 is 10 µM (active).

On to `CN=c1scc(C)n1/N=C/c1cc(Br)c(O)c(OC)c1`, for which the IC50 was 5.68 µM (active). The value for `Cc1cc(=O)[nH]c(N/N=C/c2c[nH]c3ccccc23)n1` was 5.41 µM (active). In the case of `O=C1OCC/C1=C\c1ccc(O)cc1`, the IC50 is 7.82 µM (active). The value for `O=C(CSc1nnc(CNC(=O)c2ccco2)o1)Nc1ccccc1C(F)(F)F` was “inactive”; that for `C/C(CC(=O)Nc1ccc(N(C)C)cc1)=N\NC(=O)c1ccc(Cl)cc1Cl` was 3.99 µM (active); that for `CN(C)c1ccc(NC(=O)CSc2nnc(-c3cnccn3)n2C)cc1` was 7.11 µM (active). As to `Nc1ccc(NC(=O)NC2CCCCC2)cc1`, the IC50 was 9.21 µM (active). The value for `CCC(C)[C@H](N)c1nnc(SCC(=O)Nc2cccc(Cl)c2)o1` (some centres undefined) was “inactive”; that for `O=C1CC(c2ccccc2)c2cccc(F)c21` (centres undefined) was “inactive”. Consider `Oc1ccc(/C=N/Nc2ccc(C(F)(F)F)cn2)cc1O`, for which the IC50 is 5.59 µM (active). In the case of `CC(C)(C)c1ccc(OCCC(=O)NNC(=O)c2ccccc2)cc1` it was 41.8 µM (active); in that of `CCOC(=O)CC(=O)CSc1nc(N)c(C#N)c(-c2ccc(Cl)cc2)c1C#N`, “inactive”; in that of `CC1=C(C#N)C(=O)N(C2CCS(=O)(=O)C2)C(=O)/C1=C\c1ccco1` (centres undefined), 82 µM (active). For `Cc1ccc(-n2c(=O)c3c4c(sc3n3c(=S)[nH]nc23)CCC4)cc1`, the IC50 is 14.2 µM (active).

For `COc1ccc(N2CSC3=C(C#N)C(c4cc(OC)c(OC)cc4OC)CC(=O)N3C2)c(OC)c1` (centres undefined), the IC50 was 78.4 µM (active). The value for `COc1cc(/C=C/C(=O)c2ccc([N+](=O)[O-])o2)ccc1O` was 5.19 µM (active). The value for `CCCCCCN=C(C)c1ccccc1O` was “inactive”; that for `CCCc1cc(=O)oc2cc(C)c(CN3CCCC3)c(O)c12` was “inactive”; that for `CCCC[C@@H]1CN=C(N)N1CCc1cc(C(F)(F)F)cc(C(F)(F)F)c1` was “inactive”. The value for `O=C(Nc1cccc(NC(=O)c2ccco2)c1)c1ccc([N+](=O)[O-])cc1` was “inactive”. Consider `COc1cc([C@@H]2Oc3cc(C4Oc5cc(O)cc(O)c5C(=O)[C@H]4O)ccc3O[C@H]2CO)ccc1O` (some centres undefined), for which the IC50 was 31.4 µM (active). In the case of `C/C=C/C=C/C(=O)Nc1cccc(C2=NOC3(C2)C[C@H](C(N)=O)N(C(=O)CC(c2ccccc2)c2ccccc2)C3)c1` (some centres undefined) it was “inactive”. Turning to `CN1CC(C(=O)O)Cc2c1ccc1ccccc21` (centres undefined), the IC50 was 8.64 µM (active).

For the compound `COc1c(F)c(F)c(C(=O)O)c(Nc2ccc(C)cc2)c1F`, the IC50 entry was “inactive”. As for `Nc1nc(Sc2c([N+](=O)[O-])cc(C(F)(F)F)cc2[N+](=O)[O-])n[nH]1`, the IC50 entry is “inactive”. In the case of `O=C1CCN(Cc2ccc(O)cc2)CCN1[C@H](CO)Cc1ccccc1` it was “inactive”; in that of `O=c1cc(-c2ccc(O)cc2)oc2c(C3OCC(O)C(O)C3O)c(O)c(C3OC(CO)C(O)C(O)C3O)c(O)c12` (centres undefined), 17.3 µM (active); in that of `COc1cc(C(=O)Nc2ccc(O)cc2)ccc1OC(C)=O`, 3.55 µM (active). Turning to `CCCOCC1CC(CCc2nc(=S)[nH][nH]2)C(=O)O1` (centres undefined), the IC50 entry was “inactive”.

For `Nc1ccc2nc(CCCCCCc3nc4ccc(N)cc4[nH]3)[nH]c2c1`, the IC50 is 2.36 µM (active).

For the compound `CC1(C)OC(=O)C(=NNc2ccc(O)cc2)C(=O)O1`, the IC50 was 3.09 µM (active). As to `Cc1ccc(S(=O)(=O)/N=C2/NC(=O)/C(=C\c3ccco3)S2)cc1`, the IC50 entry was “inactive”.

Turning to `Cc1ccc(-c2nc(CN(Cc3cnn(C)c3)C(C)C)c(C)o2)o1`, the IC50 result was “inactive”. With `CCC(C)N(C(=O)COC(=O)/C=C/c1ccc(O)c(OC)c1)C1CCS(=O)(=O)C1` (centres undefined), the IC50 is 19 µM (active). For `CN1C(=O)C2C(c3ccc(N(C)C)cc3)=NN(Cc3ccccc3)C2C1=O` (centres undefined), the IC50 was 9.4 µM (active).

Take `Cc1ccc(S(=O)(=O)N2CCN(CC(=O)N/N=C\c3ccc(O)c(O)c3)CC2)cc1`: the IC50 was 3.2 µM (active). On to `Cc1c(C(=O)Oc2ccc(-c3cnc4ccccc4n3)cc2)cccc1[N+](=O)[O-]`, for which the IC50 entry is “inactive”. The value for `O=C(/C=C/c1ccc2ccccc2n1)N1CCN(S(=O)(=O)c2ccccc2F)CC1` was “inactive”; that for `N#CC(C#N)=C(N)/C(C#N)=C/c1cc(O)c(O)c(O)c1` was 13.6 µM (active).

As to `CCOc1cc(/C=N\NC(=O)Cn2nnc3ccccc32)ccc1O`, the IC50 was 5.43 µM (active). In the case of `Cc1ccsc1/C=N/n1c(-c2cccnc2)n[nH]c1=S` it was 25 µM (active); in that of `O=S(=O)(NC1=NCCCCC1)c1ccc2sc(NS(=O)(=O)c3ccc4ccccc4c3)nc2c1`, “inactive”.

In the case of `Cc1ccc2cc3c(N)[nH]nc3nc2c1`, the IC50 was 6.56 µM (active).

Consider `COc1cc(/C=N/Nc2nc(N3CCCC3)nc(N3CCCC3)n2)ccc1O`, for which the IC50 was 6.61 µM (active). The value for `O=C1CC(c2ccco2)CC(O)=C1C=Nc1cc(Cl)cc(Cl)c1` (centres undefined) was “inactive”. In the case of `COc1ccc(N=Nc2c(N)n[nH]c2N)cc1` it was 6.12 µM (active). In the case of `CC(C)C(C(=O)O)N1C(=O)/C(=C/C=C/c2ccco2)SC1=S` (centres undefined) it was “inactive”. Take `CCOC(=O)c1c(N2C(=O)Nc3cc(Cl)c(Cl)cc3N2O)sc2c1CCCCC2`: the IC50 result is “inactive”. Take `O=C1CC(=O)N(Cc2ccco2)C(=S)N1`: the IC50 entry is “inactive”. In the case of `CCCNC(=O)c1ccc(CNc2c(N3CCC(C(=O)OCC)CC3)c(=O)c2=O)cc1`, the IC50 result is “inactive”. `COc1ccc(N2CSC3=C(C#N)C(c4cccs4)CC(=O)N3C2)cc1` (centres undefined): the IC50 was 7.88 µM (active). The value for `CC(C)C1Cc2c(sc3c2c(=O)n(-c2ccccc2)c2n[nH]c(=S)n32)CO1` (centres undefined) was 21.9 µM (active); that for `COc1ccc(NC2CCCN(C(=O)CCCn3cncn3)C2)cc1` (centres undefined) was 11.5 µM (active). As to `Cc1nn(C(C)C(=O)O)c2ccccc12` (centres undefined), the IC50 entry was “inactive”. The value for `O=C(COC(=O)C1CC1)c1c[nH]c2ccccc12` was “inactive”; that for `COc1ccc(N2C(=O)/C(=C\c3ccco3)N=C2SCC(=O)NC(C)C)cc1Cl` was “inactive”. In the case of `Oc1ccc(/C=N/NC(=S)Nc2cccnc2)cc1` it was 0.9 µM (active); in that of `COc1cc(Cn2nnc3ccccc32)ccc1O`, 3.65 µM (active). Regarding `CC1(C)C(/C=C/C=C/C=C/C=C2\N(CCCCS(=O)(=O)O)c3ccc4ccccc4c3C2(C)C)=[N+](CCCCS(=O)(=O)[O-])c2ccc3ccccc3c21`, the IC50 is 10.5 µM (active). The value for `O=c1c2ccccc2[nH]c2ccc(O)cc12` was 5.13 µM (active).

For the compound `CCCN1CCN(C(=O)c2cc(COc3ccc4ncccc4c3)on2)CC1`, the IC50 result is “inactive”. In the case of `CCCCN(CC)Cc1ccc(CNC(=S)Nc2ccc(C)cc2Cl)o1` it was “inactive”; in that of `COc1cc(/C=N/N=C(\N)c2nonc2N)ccc1O`, 4.89 µM (active). The value for `CCCCOC(=O)c1ccc(NC(=O)CSc2nnnn2C)cc1` was “inactive”; that for `CC(C)OCCCNC1=C(Cl)C(=O)c2ccccc2C1=O` was “inactive”. As to `O=C(COc1ccccc1[N+](=O)[O-])N/N=C/c1ccc(O)cc1`, the IC50 was 6.73 µM (active).

Turning to `CCOC(=O)C[n+]1c(C)sc2ccc(OC)cc21`, the IC50 entry was “inactive”. For the compound `Cc1c(/C=N/NC(=O)c2ccc(O)cc2)c2ccccn2c1C(=O)c1ccc(F)cc1`, the IC50 result is “inactive”. With `CN(Cc1ccno1)Cc1cn(C)nc1-c1ccc(Oc2ccccc2)cc1`, the IC50 entry was “inactive”. In the case of `N#CC1(NC(=O)COC(=O)c2cc(O)c3ccccc3c2O)CCCCC1` it was “inactive”.

As to `C#CCOCCOCCOCCNc1nc(N2CCN(C(=O)CCCCCCCCCCNC(=O)[C@H](CCCN=C(N)N)n3cc(C[C@@H](C)CC)nn3)CC2)nc(N2CCN(C(=O)CCCCCCCCCCNC(=O)[C@@H]([C@H](C)CC)n3cc(CCCCCN)nn3)CC2)n1`, the IC50 entry was “inactive”. For the compound `O=Nc1c(-c2cccc([N+](=O)[O-])c2)nc2ncccn12`, the IC50 result was “inactive”. In the case of `O=C(Nc1nc(-c2ccco2)c(-c2ccco2)s1)c1ccco1` it was “inactive”. The value for `COc1cccc(CN2CCNC(=O)C2CC(=O)NCc2cn3ccccc3n2)c1OC` (centres undefined) was “inactive”. On to `CCOc1ccc(C(=O)N(Cc2ccc(OC)cc2)Cc2cc3cc(OC)ccc3[nH]c2=O)cc1`, for which the IC50 entry was “inactive”.

As to `COc1cc(SC#N)ccc1N=Cc1c(C)[nH]n(-c2ccc(C)cc2C)c1=O`, the IC50 result is “inactive”. As to `COCc1cc(=O)n2[nH]c(-c3ccsc3-n3c(C)ccc3C)cc2n1`, the IC50 entry is “inactive”. In the case of `O=C1CC(N2CCN(c3ccc(O)cc3)CC2)C(=O)N1Cc1cccs1` (centres undefined) it was 4.71 µM (active). As for `NC(=O)NCCCC(=O)OCC(=O)c1ccc2ccccc2c1`, the IC50 entry is “inactive”.

As for `COc1ccc(C)cc1NC(=O)COC(=O)c1ccc([N+](=O)[O-])o1`, the IC50 result is “inactive”. For `Oc1ccc2c(c1)oc1cc(O)ccc12`, the IC50 is 4.05 µM (active). In the case of `CCOC(=O)C1CCN(c2nc(N)c3c(N)nc(SCC(=O)O)cc3c2C#N)CC1` it was “inactive”; in that of `O=C(CN1CCN(c2ccc(O)cc2)CC1)Nc1ccc2c(c1)OCCO2`, 6.55 µM (active); in that of `NS(=O)(=O)c1ccc(N=Nc2c[nH]c(=O)c(O)c2)cc1`, 7.75 µM (active). In the case of `COc1cc(/C=N/NC(=O)c2cccs2)ccc1O` it was 4.58 µM (active). The value for `COc1cc(/C=N/Nc2nc3ccccc3o2)cc(OC)c1O` was 6.58 µM (active). Consider `CCOc1ccc(/C=C(\C#N)C(=O)NC2CC2)c(OCC)c1`, for which the IC50 entry is “inactive”.

Turning to `COc1cc(/C=N/NC(=O)c2cc(C3CC3)[nH]n2)ccc1O`, the IC50 is 3.26 µM (active). `O=C(O)CCCn1cc(NC(=O)COc2ccccc2[N+](=O)[O-])cn1`: the IC50 result was “inactive”. With `CN=c1nc(-c2ccccc2)n(-c2ccccc2)s1`, the IC50 was 11.8 µM (active). `Cc1cccc(C(=O)Nc2ccc(O)cc2)c1`: the IC50 was 4.37 µM (active). In the case of `COc1ccc(/C=N/NC(=O)c2ccoc2C)cc1O` it was 5.08 µM (active); in that of `O=C(O)c1cccc(S(=O)(=O)Nc2ccc3oc(=O)sc3c2)c1`, “inactive”. As for `Cc1cccc(C(=O)Nc2ccc(C(=O)N/N=C/c3ccc4c(c3)OCO4)cc2)c1`, the IC50 entry is “inactive”. In the case of `NC(=O)N/N=C/c1ccc(N2CCOCC2)s1` it was 10.7 µM (active); in that of `CC(C)NC(=O)C1CCN(C2CCN(Cc3ccc4cccc(F)c4n3)CC2)CC1`, “inactive”; in that of `Cc1cc(F)ccc1S(=O)(=O)N(C(=O)c1ccncc1)c1ccc(OC(=O)c2ccncc2)cc1`, 48.3 µM (active).

As to `COc1cc(/C=C2/C(=O)NN(c3ccc(Cl)c(Cl)c3)C2=O)cc([N+](=O)[O-])c1O`, the IC50 was 14.6 µM (active). In the case of `Nc1ccccc1-c1nc2ccccc2s1` it was “inactive”; in that of `Cc1ccc(N=c2oc3cc(O)ccc3cc2C(N)=O)cc1`, 17.1 µM (active); in that of `CCOC(=O)C1=C(O)/C(=C/c2cccc(OC)c2O)N=C1C`, 7.3 µM (active).

As for `CCn1cnc2cc(NCc3ccc(N(C)C)cc3)ccc21`, the IC50 is 10.5 µM (active). In the case of `CN(C)C=NC1=NN(c2cccc(C(F)(F)F)c2)CC1` it was 5.93 µM (active).
